Among the data in PubChem BioAssay (NCATS) are activity, negative = inhibition and Potency values, retold here.

Each structure is given as a SMILES string. Inconclusive results are not listed. Values without a mark were called inactive. The source made the active and inactive calls. Calls follow the shape of the dose curve; as a rule, active = well fitted inhibition curve with a large enough effect; inconclusive = small, poorly fitted or top-dose-only effect; inactive = flat fitted curve, though single readings scatter.

The nature of test [1]: qHTS profiling for inhibitors of Plasmodium falciparum proliferation (AID 504749).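 As to activity, negative = inhibition: 0% = DMSO vehicle and full inhibition = artemisinin control.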 As to all read-outs here: nearly all actives have a fitted effect of over 60% in size. To be noted: P. falciparum in erythrocytes, SYBR Green DNA, 72 h; for activity, negative = inhibition: at 28.7 µM (top of the series). The procedure, abridged:
(§1)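 SYBR Green fluorescence (ex 485 nm, em 535 nm) reports parasite DNA after 72 h compound exposure of infected red cells at 0.3% parasitemia, 2.5% hematocrit; signal normalized to 0.29 uM artemisinin and vehicle wells.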
For orientation: qHTS replaces the single test concentration by a dilution series.

For another test, the system named is 3D7. The description is as above. To be noted: P. falciparum in erythrocytes, SYBR Green DNA, 72 h; series mostly up to 28.7 µM. In a few lines:
as §1

In the next test the test system is 7G8. Described as above. Conditions: P. falciparum in erythrocytes, SYBR Green DNA, 72 h; series mostly up to 28.7 µM. The procedure, abridged: as §1
Another test has as its system AA1029. The test is described as above. To be noted: P. falciparum in erythrocytes, SYBR Green DNA, 72 h; series mostly up to 28.7 µM. The procedure, abridged: as §1
In a further test the test system is AS120. Described as above. To be noted: P. falciparum in erythrocytes, SYBR Green DNA, 72 h; series mostly up to 28.7 µM. The procedure, abridged: as §1
A further test concerns ATS189. Described as above. To be noted: P. falciparum in erythrocytes, SYBR Green DNA, 72 h; series mostly up to 28.7 µM. In a few lines:
as §1

The test system of another test is ATS95. The description is as above. Conditions: P. falciparum in erythrocytes, SYBR Green DNA, 72 h; series mostly up to 28.7 µM. In a few lines:
as §1

The subject of another test is C2A. The description is as above. To be noted: P. falciparum in erythrocytes, SYBR Green DNA, 72 h; series mostly up to 28.7 µM. The procedure, abridged:
as §1

For the next test, the system named is CP185. The test is described as above. To be noted: P. falciparum in erythrocytes, SYBR Green DNA, 72 h; series mostly up to 28.7 µM. In a few lines: as §1
Another test concerns CP191. The description is as above. Conditions: P. falciparum in erythrocytes, SYBR Green DNA, 72 h; series mostly up to 28.7 µM. In a few lines: as §1
A further test has as its system CP192. The description is as above. To be noted: P. falciparum in erythrocytes, SYBR Green DNA, 72 h; series mostly up to 28.7 µM. The procedure, abridged: as §1
In the next test the test system is CP194. The test is described as above. To be noted: P. falciparum in erythrocytes, SYBR Green DNA, 72 h; series mostly up to 28.7 µM. The procedure, abridged:
as §1

The subject of another test is CP201. The description is as above. Conditions: P. falciparum in erythrocytes, SYBR Green DNA, 72 h; series mostly up to 28.7 µM. The procedure, abridged: as §1
The next test concerns CP203. The description is as above. Conditions: P. falciparum in erythrocytes, SYBR Green DNA, 72 h; series mostly up to 28.7 µM. The procedure, abridged:
as §1

In the next test the test system is CP211. The test is described as above. To be noted: P. falciparum in erythrocytes, SYBR Green DNA, 72 h; series mostly up to 28.7 µM. The procedure, abridged:
as §1

In another test the test system is CP215. The test is described as above. Conditions: P. falciparum in erythrocytes, SYBR Green DNA, 72 h; series mostly up to 28.7 µM. In a few lines: as §1
A further test deals with CP217. Described as above. To be noted: P. falciparum in erythrocytes, SYBR Green DNA, 72 h; series mostly up to 28.7 µM. In a few lines: as §1
For the next test, the system named is CP237. The test is described as above. To be noted: P. falciparum in erythrocytes, SYBR Green DNA, 72 h; series mostly up to 28.7 µM. The procedure, abridged:
as §1
Potency is read from the fitted curve at half-maximal effect.

As to `Cc1c(F)c(N2CCNC(C)C2)cc2c1c(=O)c(C(=O)O)cn2C1CC1` (centres undefined), the figures for the activity, negative = inhibition in [1] (parasite line A) and in [1] (parasite line B) were 8.42% and 6.98%, respectively. Moreover, the Potency entry in the test with 3D7, with 7G8, in the test on AA1029, in the test with AS120, in the test with ATS189 and in the test on ATS95 was “inactive” each time. Also, the Potency result with C2A, with CP185, in the test with CP191, with CP192, in the test with CP194 and in the test on CP201 was “inactive” each time. Further, the Potency result in the test on CP203, in the test on CP211, in the test with CP215, with CP217 and in the test with CP237 was “inactive” in each case.
For the molecule `C1CCc2nnnn2CC1`, the activity, negative = inhibition is 11.2% in [1] (parasite line A) and 0.626% in test [1] (parasite line B). In addition, the Potency entry in the test with 3D7, in the test on 7G8, in the test with AA1029, in the test with AS120, in the test on ATS189 and with ATS95 was “inactive” each time. In addition, the Potency entry in the test on C2A, with CP185, in the test with CP191, with CP192, with CP194 and in the test on CP201 was “inactive” each time. The Potency entry in the test with CP211, in the test on CP215, in the test on CP217 and in the test with CP237 was “inactive” in each case.
Regarding `CC(C)(C)CC(C)(C)c1ccc(OCCOCC[N+](C)(C)Cc2ccccc2)cc1`, the Potency in [1] (parasite line A) is 3.55 µM (active); in test [1] (parasite line B) it was 5.01 µM (active); in the test on 3D7 it was 1.78 µM (active); in the test with 7G8 it was 1.58 µM (active); in the test with AA1029, 4.47 µM (active); with AS120, 5.01 µM (active). In addition, the Potency was 7.08 µM (active) in the test on ATS189; 3.98 µM (active) with ATS95; 3.16 µM (active) in the test with C2A; 3.55 µM (active) in the test on CP185; 1.58 µM (active) in the test on CP191; 4.26 µM (active) with CP192. Further, the Potency was 3.79 µM (active) with CP194; 4.78 µM (active) in the test on CP201; 4.78 µM (active) in the test on CP203; 4.26 µM (active) in the test with CP211; 5.36 µM (active) in the test with CP215; 4.47 µM (active) in the test with CP217. The Potency in the test on CP237 was 2.51 µM (active).
With `CC(=O)Oc1ccc(C(c2ccc(OC(C)=O)cc2)c2ccccn2)cc1`, the activity, negative = inhibition in test [1] (parasite line A) is 0.325%; in test [1] (parasite line B) it was 3.02%. The Potency result in the test on 3D7, with 7G8, in the test on AA1029, in the test with AS120, in the test with ATS189 and in the test with ATS95 was “inactive” throughout. The Potency entry with C2A, in the test with CP185, in the test on CP191, in the test on CP192, with CP194 and in the test with CP201 was “inactive” each time. For the same molecule, the Potency result in the test with CP203, in the test on CP211, in the test with CP215, in the test with CP217 and with CP237 was “inactive” each time.
For `O=C(COc1ccc(Cl)cc1)N1CCN(Cc2ccc3c(c2)OCO3)CC1`, the activity, negative = inhibition in test [1] (parasite line A) was 11%; in [1] (parasite line B), 10.8%. Moreover, the Potency entry in the test on 3D7, with 7G8, in the test on AA1029, in the test on AS120, in the test on ATS189 and in the test with ATS95 was “inactive” throughout. For the same molecule, the Potency result in the test with C2A, with CP185, in the test on CP191, with CP192, in the test with CP194 and in the test with CP201 was “inactive” each time. Moreover, the Potency result in the test on CP203, in the test on CP211, with CP215, with CP217 and with CP237 was “inactive” throughout.
`CC1=C(C(=O)OC(C)C)C(c2cccc([N+](=O)[O-])c2)C(C(=O)OC2CN(C(c3ccccc3)c3ccccc3)C2)=C(N)N1` (centres undefined): the Potency in test [1] (parasite line A) is 3.55 µM (active); in [1] (parasite line B), 7.08 µM (active); in the test with 3D7, 7.08 µM (active); in the test on 7G8, 3.16 µM (active); in the test on AA1029 it was 7.08 µM (active); in the test on AS120 it was 4.47 µM (active). Also, the Potency in the test on ATS189 is 7.08 µM (active); in the test with ATS95, 11.2 µM (active); in the test with CP185 it was 10 µM (active); with CP191, 7.08 µM (active); in the test with CP192, 7.57 µM (active); with CP194, 6.75 µM (active). The Potency in the test on CP201 is 7.57 µM (active); with CP203, 12 µM (active); with CP211, 6.75 µM (active); with CP215 it was 7.57 µM (active); in the test on CP217, 6.31 µM (active); in the test with CP237, 12.6 µM (active).
As for `CC(C)(C)CC(C)(C)c1ccc(O)c(Cc2ccc(Cl)cc2Cl)c1`, the Potency in test [1] (parasite line A) was 2 µM (active); in test [1] (parasite line B), 0.562 µM (active); with 3D7, 2.24 µM (active); in the test with 7G8, 0.447 µM (active); in the test with AA1029, 0.891 µM (active); in the test on AS120, 0.501 µM (active). For the same molecule, the Potency in the test on ATS189 was 0.794 µM (active); in the test on ATS95 it was 2 µM (active); with C2A, 2.82 µM (active); in the test with CP185, 3.16 µM (active); in the test on CP191, 1 µM (active); in the test with CP192, 3.79 µM (active). Moreover, the Potency was 1.69 µM (active) in the test with CP203; 1.51 µM (active) with CP211; 1.69 µM (active) in the test on CP215; 2.82 µM (active) in the test on CP217; 2.51 µM (active) with CP237.
For `Cc1c(C)n(CCN(C)C)c2ccc(C(=O)OCCN(C)C)cc12`, the activity, negative = inhibition is -7.71% in test [1] (parasite line A) and -8.88% in test [1] (parasite line B). The Potency result in the test with 3D7, in the test with AA1029, in the test on AS120, in the test on ATS189, in the test on ATS95 and with C2A was “inactive” throughout. Besides, the Potency result in the test with CP185, in the test on CP191, in the test on CP192, in the test with CP194, in the test on CP201 and in the test with CP211 was “inactive” in each case. For the same molecule, the Potency entry with CP215 and in the test on CP217 was “inactive” in each case. Moreover, the Potency was 8.91 µM (active) in the test with 7G8 and 11.2 µM (active) in the test on CP237.
For `O=S1(=O)c2cccc3cccc(c23)N1CCCN1CCN(c2ccc(F)cc2)CC1`, the activity, negative = inhibition is 7.63% in [1] (parasite line A) and -0.586% in test [1] (parasite line B). Moreover, the Potency result in the test with 3D7, in the test with AA1029, in the test on AS120, with ATS189, with ATS95 and in the test on C2A was “inactive” in each case. Also, the Potency result in the test on CP185, in the test on CP191, in the test with CP192, in the test on CP194, in the test on CP201 and with CP211 was “inactive” throughout. The Potency result with CP215, in the test on CP217 and in the test with CP237 was “inactive” in each case. For the same molecule, the Potency in the test with 7G8 is 12.6 µM (active).
`CCOC(=O)OC(C)OC1=C(C(=O)Nc2ccccn2)N(C)S(=O)(=O)c2ccccc21` (centres undefined): the results for the activity, negative = inhibition in test [1] (parasite line A) and in [1] (parasite line B) were 3.03% and 19.4%, respectively. Besides, the Potency entry in the test on 3D7, with 7G8, in the test on AA1029, in the test on AS120, with ATS189 and in the test on ATS95 was “inactive” in each case. The Potency entry in the test with C2A, in the test on CP185, in the test with CP191, in the test with CP192, with CP194 and in the test with CP201 was “inactive” each time. The Potency result in the test with CP211, with CP215, in the test with CP217 and in the test with CP237 was “inactive” throughout.
With `CN1CCC(=C2c3ccccc3Sc3ccccc32)CC1`, the Potency in test [1] (parasite line A) is 6.31 µM (active); in test [1] (parasite line B), 10 µM (active); in the test with 3D7, 8.91 µM (active); in the test on 7G8, 5.01 µM (active); in the test on AA1029, 5.62 µM (active); in the test on AS120, 12.6 µM (active). Also, the Potency with ATS189 was 7.94 µM (active); with ATS95, 11.2 µM (active); in the test with C2A, 11.2 µM (active); in the test with CP185, 8.91 µM (active); in the test on CP194 it was 10.7 µM (active); with CP203, 3.79 µM (active). Besides, the Potency in the test with CP211 is 13.5 µM (active); in the test with CP215 it was 9.53 µM (active); in the test with CP217 it was 11.2 µM (active); in the test on CP237 it was 8.91 µM (active).
